This note sets out measurements from PubChem BioAssay (NCATS).

Starred links: 1 amine or outer side, 2 acyl side, 3 side chain; linkers in the order of their positions; H or OH if unused. Positions of bridges follow the written chain, without caps; N, C: chain ends. Non-standard residues stand in square brackets, D forms with d. Residues, ends and D or L forms follow the SMILES beside them. Chains are numbered I, II in the order given. Actinocin(9to1) = Cc1c2oc3c(C)ccc(C(=O)[*:1])c3nc-2c(C(=O)[*:2])c(N)c1=O; NMeV = CN[CH](C(=O)O)C(C)C; Sar = CNCC(=O)O

A short description of the assay: High-throughput drug toxicity screening in the BPDCN cell line Gen2.2 (AID 1224824). To be noted: Gen2.2 BPDCN cells; at 45.8 µM (top of the series) unless noted. The source says:
Blastic plasmacytoid dendritic cell neoplasm (BPDCN) is a rare, aggressive and largely incurable hematologic malignancy originating from plasmacytoid dendritic cells (pDCs). Although an initial response to chemotherapy is common, BPDCN prognosis is extremely poor and most patients relapse with drug-resistant disease leading to a median overall survival of ~1 year after diagnosis. To explore novel potential therapeutic strategies in BPDCN, we performed a high-throughput drug toxicity screening in BPDCN cell liens, using of a library of 1,912 small molecules, enriched for compounds that are either approved or in early stages of development for cancer therapy.
A total of 500 exponentially growing Gen2.2 cells were seeded per well in 5 uL of media (RPMI + Glutamine, without phenol red plus10% FBS and 1X Pen/Strep) into 1536-well solid white high base tissue culture treated Greiner One Bio Plates (789173-F), using a multidrop combi dispenser and a small sterile cassette. Compounds and controls totaling 23nL per well (negative control DMSO and positive control 9.2 uM Bortezomib-final) were immediately added to the plates using a 1536 head pin tool from Kalypsys. The plates were then covered with stainless steel gasket lids from Kalypsys and incubated for 48 hours at 37C under 95% relative humidity with 5% CO2. After 48 hours, the plates were removed and allowed to reach room temperature before 3 uL of Cell Titer Glo reagent (Promega) were added using an Aurora Flying Reagent Dispenser Bioraptor. The plates were then spun at 1000 rpms to remove bubbles and incubated for 15 minutes at room temperature before reading on a ViewLux using a luminescent filter with a 10 second exposure. The relative luciferase units were used to calculated percent activity using DMSO as 100% and Bortezomib as 0%.
Consider `Cc1cc(O)c2c(c1)C(=O)c1cccc(O)c1C2=O`, for which the cell viability, % of control (lower = more cytotoxic) was determined as 99.4%.

For the compound `Cn1cc(CNCC2CCN(c3ncc(C(=O)NO)cn3)CC2)c2ccccc21`, the cell viability, % of control (lower = more cytotoxic) was determined as 12.7%.

For the compound `CN(N=O)C(=O)N[C@H]1C(O)OC(CO)[C@@H](O)[C@H]1O` (stereo not given in full), the cell viability, % of control (lower = more cytotoxic) was 97.4%. Turning to `CNC(=O)c1ccc(Nc2cc(Nc3ccccc3S(=O)(=O)C(C)C)c3cc[nH]c3n2)nc1`, the cell viability, % of control (lower = more cytotoxic) was 19.7%.

On to `C[N+]1(C)[C@@H]2C[C@@H](OC(=O)C(O)(c3cccs3)c3cccs3)C[C@H]1[C@@H]1O[C@@H]12`, for which the cell viability, % of control (lower = more cytotoxic) stood at 87.6%. The figure for `O=[N+]([O-])c1cn2c(n1)OC[C@@H](OCc1ccc(OC(F)(F)F)cc1)C2` is 110%; for `c1ccc2c(Oc3nc(Nc4ccc(N5CCOCC5)cc4)c4ncn(C5CCCCC5)c4n3)cccc2c1` it is 187%; for `Cc1c2oc3c(C)ccc(C(=O)NC4C(=O)NC(C(C)C)C(=O)N5CCCC5C(=O)N(C)CC(=O)N(C)C(C(C)C)C(=O)OC4C)c3nc-2c(C(=O)NC2C(=O)NC(C(C)C)C(=O)N3CCCC3C(=O)N(C)CC(=O)N(C)C(C(C)C)C(=O)OC2C)c(N)c1=O` (stereo not given) (I: TVP[Sar][NMeV] / II: TVP[Sar][NMeV]; ester I:1-I:C, II:1-II:C; linker I:N-II:N via Actinocin(9to1); configuration not given here) it is 2.59%. Regarding `CC(C)OC(=O)[C@H](C)N[P@](=O)(OC[C@H]1O[C@@H](n2ccc(=O)[nH]c2=O)[C@](C)(F)[C@H]1O)Oc1ccccc1`, the cell viability, % of control (lower = more cytotoxic) is 128%. `O=C(Nc1nnc(-c2ccco2)o1)c1cc(-c2ccccc2)nc2ccccc12`: the cell viability, % of control (lower = more cytotoxic) is 42.4%. Regarding `CCn1c(=O)c2c(nc(C=Cc3ccc(OC)c(OC)c3)n2C)n(CC)c1=O`, the cell viability, % of control (lower = more cytotoxic) is 193%. On to `CCOC(=O)C1=C(C)NC(=S)NC1c1cccc(O)c1` (stereo not given), for which the cell viability, % of control (lower = more cytotoxic) worked out at 48.9%. Next, `COc1ccc(S(=O)(=O)Nc2cccnc2Nc2ccc(O)cc2)cc1`: 4.34%; `Cn1cc(-c2ccc3ncc(Cc4ccc5ncccc5c4)n3n2)cn1`: 45.5%; `CCCc1nc(C(C)(C)O)c(C(=O)O)n1Cc1ccc(-c2ccccc2-c2nn[nH]n2)cc1`: 110%. Next, `Cc1nc(NC(=O)N2CCC[C@@H]2C(N)=O)sc1-c1ccnc(C(C)(C)C(F)(F)F)c1`: 21%. The figure for `CCOc1cc2ncc(C#N)c(Nc3ccc(OCc4ccccn4)c(Cl)c3)c2cc1NC(=O)C=CCN(C)C` is 4.27%; for `CCCCC(=O)O[C@]1(C(=O)CO)[C@@H](C)C[C@H]2[C@@H]3CCC4=CC(=O)C=C[C@]4(C)[C@@]3(F)[C@@H](O)C[C@@]21C` it is 44%. Consider `COC[C@H](NC(=O)c1cnc(C)s1)C(=O)N[C@@H](COC)C(=O)N[C@@H](Cc1ccccc1)C(=O)[C@@]1(C)CO1`, for which the cell viability, % of control (lower = more cytotoxic) was determined as 0.973%. Consider `CC(=O)O[C@]1(C(C)=O)CC[C@H]2[C@@H]3C=C(C)C4=CC(=O)CC[C@]4(C)[C@@H]3CC[C@@]21C`, for which the cell viability, % of control (lower = more cytotoxic) turned out to be 5.55%. Next, `Cc1ccc([N+](=O)[O-])cc1S(=O)(=O)N(C)N=Cc1cnc2ccc(Br)cn12`: 28.8%. With `CCOC(=O)N1CCN([N+]([O-])=NOc2ccc([N+](=O)[O-])cc2[N+](=O)[O-])CC1`, the cell viability, % of control (lower = more cytotoxic) came to 17.4%. The figure for `C=C[C@@H]1CN2CCC1C[C@H]2[C@H](O)c1ccnc2ccc(OC)cc12` (stereo not given in full) is 111%; for `Cn1cc(-c2cnn3c(N)c(Br)c([C@H]4CCCNC4)nc23)cn1` it is 8.78%; for `Cc1[nH]c(C=C2C(=O)Nc3ccccc32)c(C)c1CCC(=O)O` it is 12.9%. Next, `CC[C@H](CC[C@@H](C)[C@H]1CC[C@H]2[C@@H]3CC=C4C[C@@H](O)CC[C@]4(C)[C@@H]3CC[C@]12C)C(C)C`: 114%; `COc1cccc2c1C(=O)c1c(O)c3c(c(O)c1C2=O)C[C@@](O)(C(=O)CO)C[C@H]3O[C@H]1C[C@H](N)[C@H](O)[C@H](C)O1`: 6.45%. Next, `CNC(=O)Nc1ccc(-c2nc(N3CC4CCC(C3)O4)c3cnn(C4CCC5(CC4)OCCO5)c3n2)cc1`: 17.6%; `Cn1cc(C[C@@H](N)C(=O)O)c2ccccc21`: 152% [at 23.2 µM]; `Nc1ccc(C(=O)Nc2cccc(-c3nc(N4CCOCC4)c4oc5ncccc5c4n3)c2)cn1`: 15.1%.

`CN1C(C(=O)Nc2ccccn2)=C(O)c2sc(Cl)cc2S1(=O)=O`: the cell viability, % of control (lower = more cytotoxic) turned out to be 59.6%.

`CS[C@H]1SC[C@@H]2C(=O)N(C)[C@H](C(C)C)C(=O)OC[C@H](NC(=O)c3cnc4ccccc4n3)C(=O)N[C@H](C)C(=O)N(C)[C@@H]1C(=O)N(C)[C@H](C(C)C)C(=O)OC[C@H](NC(=O)c1cnc3ccccc3n1)C(=O)N[C@H](C)C(=O)N2C`: the cell viability, % of control (lower = more cytotoxic) turned out to be 3.67%. On to `CC(N[C@H]1CCCC[C@H]1NC(=O)c1ccc(Cl)cc1)c1cccc2ccccc12` (stereo not given in full), for which the cell viability, % of control (lower = more cytotoxic) is 114%. As to `CC(=O)NCC(=O)N1[C@H]2CC[C@H]1c1cc(Nc3ncc(C(F)(F)F)c(NC4CCC4)n3)ccc12`, the cell viability, % of control (lower = more cytotoxic) was found to be 2.71%. For the compound `CC(C)[C@H](CO)Nc1nc(Nc2cccc(Cl)c2)c2ncn(C(C)C)c2n1`, the cell viability, % of control (lower = more cytotoxic) is 2.15%. Next, `Oc1ccc(-c2ccc(-c3cc(Nc4cccc(CNC5CC5)c4)n[nH]3)cc2)c(O)c1`: 2.13%; `CCc1ccc(C(=O)Nc2cc(CN3CCN(C)CC3)cc(C(F)(F)F)c2)cc1C#Cc1cnc2ccnn2c1`: 4.8%.

On to `NC[C@H]1O[C@H](O[C@H]2[C@@H](O)[C@@H](O[C@H]3O[C@H](CO)[C@@H](O)[C@H](N)[C@@H]3O)[C@H](N)C[C@@H]2N)[C@H](N)C[C@H]1O`, for which the cell viability, % of control (lower = more cytotoxic) was found to be 200%. The figure for `C[C@H]1COc2c(N3CCN(C)CC3)c(F)cc3c(=O)c(C(=O)O)cn1c23` is 160%.

In the case of `O=C(CCCCCCC(=O)Nc1cccnc1)NO`, the cell viability, % of control (lower = more cytotoxic) came to 20.5%.
